ChEMBL document CHEMBL4513216, “Probing the Open Global Health Chemical Diversity Library for Multistage-Active Starting Points for Next-Generation Antimalarials” (ACS Infect Dis, 2020)
Hit rate of the full screen: of about 69,000 compounds, about 8,600 (12%) showed an effect of 50% or more. Many of the other results were omitted from the sample, so strong results are more common in it than they were.

Each compound was assayed on Plasmodium berghei (assay: Screen against P. berghei liver stage (PbLuc), transformed with Luciferase, at 10uM). Details: tested at 10 uM.
Assay type: functional, HepG2

| SMILES | INHIBITION |
| --- | --- |
| Cc1cc(C)n(CC2CN(Cc3cc(C)on3)CCO2)n1 (stereo not drawn) | 16% |
| CCOC(=O)NC1CCCN(Cc2ccc(-n3cncn3)c(C)c2)C1 (stereo not drawn) | -1.35% |
| CN(C)c1ccc(NC(=O)NCc2ccccn2)cn1 | 13.9% |
| CCc1ncnc(N2CCCC(c3cc(C(N)=O)[nH]n3)C2)c1F (stereo not drawn) | -24% |
| Cc1nn(C)c(N(C)C)c1CNC(C)COc1ccccc1F (stereo not drawn) | 23.4% |
| CN(C)C(=O)CN1CCC2(CC1)C[C@@H](O)[C@H](c1ccccc1)NC2=O | 22% |
| Cc1cncc(C(=O)N2CCC3(CCCN(c4nncs4)C3)C2)c1 (stereo not drawn) | 41.2% |
| Cc1noc(CN2CCN(C(=O)N(C)C)CC2)n1 | 23.5% |
| CN(C)C(=O)c1nn(C)c2c1CN(Cc1cccs1)C2 | -6.23% |
| CC(C)N(Cc1ccc(C#N)cc1)Cc1nnsc1Cl | 22.4% |
| COc1ccccc1CNC(=O)CS(=O)(=O)Cc1ccccc1 | 29.8% |
| CO[C@H]1CN(C(=O)c2cccc(C)n2)CC[C@@]12CCCO2 | 21.7% |
| Cc1nn(C)cc1CN1CCCC(n2c(=O)oc3ccc(Cl)cc32)C1 (stereo not drawn) | 36% |
| CCCn1cc(Cl)c(C(=O)N2C[C@@H](O)[C@H](NC(C)=O)C2)n1 | 0.65% |
| CN(C)C(=O)CNC(=O)Nc1cccc(Cl)c1SC(F)F | 23.2% |
| CCN1Cc2cc(F)ccc2N(CC(O)C(F)(F)F)CCC1=O (stereo not drawn) | 47.2% |
| C[C@@H]1CN(S(=O)(=O)N2CCOCC2)C[C@@]1(O)C1CC1 | 38.75% |
| CCOCCN1CCN(Cc2nnc(C3CC3)o2)CC1C (stereo not drawn) | 74.2% |
| Cc1cnn(CC2CCCN2CCc2nc3ccccc3c(=O)[nH]2)c1 (stereo not drawn) | 61.3% |
| COc1cc2c(cc1OC)C(=O)C(Sc1nnnn1C)C2 (stereo not drawn) | 26.4% |
| O=C(c1csc(-c2ccco2)n1)N1CCOc2ncccc21 | -178% |
| CC(C)c1nnc(CN2CC(n3cccn3)C2)o1 | -145% |
| Cc1ccc(C(=O)N2CC[C@]3(C[C@@H](OCc4ccccn4)CO3)C2)nc1 | 35.7% |
| O=C(c1ccc(-n2cccn2)nc1)N1CCCC(c2cnccn2)C1 (stereo not drawn) | -50.3% |
| COC1CCN(C(=O)COC(C)=O)CC(=O)N(C)c2ccccc21 (stereo not drawn) | 32.1% |
| O=C(C[C@@H]1COC[C@H]2CN(C(=O)c3cccnc3)C[C@@H]12)N1CCCC1 | -19.5% |

| SMILES | INHIBITION |
| --- | --- |
| Cn1ncc2c(N[C@@H]3C[C@H]4CC[C@@H]3C4)nc(-c3ccncc3)nc21 | 35.1% |
| CC(C)c1nn(C)c(N(C)C)c1CNCc1cccnc1N(C)C | 14.815% |
| CC(CO)NC(=O)c1ccc2[nH]/c(=N\S(C)(=O)=O)sc2c1 (stereo not drawn) | 4.93% |
| Cc1nc(CN2CCN(C(=O)c3sccc3C3CC3)CC2)oc1C | 1.75% |
| Cc1nc(C2CCCN2Cc2nccn2CC(F)(F)F)no1 (stereo not drawn) | 21.6% |
| Fc1ccccc1-c1nnn(CCCc2nn[nH]n2)n1 | 78.8% |
| Cc1csc(C2(NCc3csc(C4CC4)n3)CCCC2)n1 | 24.2% |
| CCc1ncc2c(n1)CN(C(=O)CNC(=O)C(C)C)C2 | 10.3% |
| Cn1nc(-c2ccc(Cl)cc2)c(Br)c1C(=O)O | 65.6% |
| O=C(c1cccc(Cl)c1)N1CCCC2(CCCNC2)C1 (stereo not drawn) | 0.164% |
| Cc1nonc1CNC(=O)C(C)Oc1cccc(F)c1 (stereo not drawn) | -35.5% |
| CC(C)N(Cc1ccc(C#N)cc1)C(=O)Nc1ccncc1 | 44% |
| CCCC1(CO)CCCN(Cc2nccs2)C1 (stereo not drawn) | 81.6% |
| CC(C)C(NC(=O)c1ccc(=O)[nH]c1)c1nnc2n1CCNCC2 (stereo not drawn) | 12.6% |
| OCCC1CCN(c2ccnc3ccsc23)C1 (stereo not drawn) | 5.11% |
| COc1ccc(CN2CC[C@@H]3[C@H]2CCC(=O)N3c2cnn(C)c2)cc1 | 61.9% |
| CCOC1COC2(CCN(S(=O)(=O)c3cccc(C)c3)CC2)C1 (stereo not drawn) | 27.6% |
| Nc1cnn(CC(=O)N2CCCCC2)c1 | 34% |
| COc1cccc(OCC2CCCN(C(=O)CCCn3cccn3)C2)c1 (stereo not drawn) | 16.9% |
| COC(=O)c1cc2c(OC)c(OC)c(OC)cc2[nH]1 | 32.2% |
| O=c1c(=CS(=O)(=O)Nc2ccc(Cl)cc2)[nH]c(=O)n2cccc12 | -51.6% |
| CN(C)C(=O)C1CCN(C(=O)c2c[nH]c3cc(Cl)ccc23)CC1 | -32.2% |
| CCn1cc(C(=O)N2CCCC(c3nccs3)C2)cn1 (stereo not drawn) | 56% |
| COc1ccc(-n2cnnc2SCC(=O)N(C)C(C)C)cn1 | 59.4% |
| Cc1ccc(CN2CCOCC2c2[nH]ncc2C)cn1 (stereo not drawn) | 13.635% |
| c1ncc2c(n1)CN(Cc1nc(-c3ccsc3)no1)CC2 | -16% |

| SMILES | INHIBITION |
| --- | --- |
| CCOC1COC2(CCN(S(=O)(=O)c3cccc(F)c3)CC2)C1 (stereo not drawn) | 29.6% |
| c1ccc(CN2CCN3C[C@H](Oc4cccnc4)C[C@H]3C2)nc1 | 41.2% |
| Cn1cc(CN2CC[C@@H]3[C@H]2CCC(=O)N3c2ccccc2)cn1 | -46.8% |
| CS(=O)(=O)NCc1cc2n(n1)CCCN(Cc1nc3ccccc3[nH]1)C2 | 20.1% |
| CCN(c1ccc(C(=O)NCCN2CCOCC2)cc1)S(=O)(=O)CC | 34.2% |
| CCN1CCO[C@@H]2CN(C(=O)c3ccc4[nH]ccc4c3)CC[C@@H]2C1 | 52.1% |
| CCn1cc(S(=O)(=O)N2CCC(C3CCCCN(C)C3=O)CC2)c(C)n1 (stereo not drawn) | 37.1% |
| c1ccc2c(c1)CCN(c1ncnc3sc4c(c13)CCNC4)C2 | 38.2% |
| CN(C)CCN1CCOCC2(CCCN(C(=O)Cc3ccccc3)C2)C1 (stereo not drawn) | 29% |
| Cc1ccccc1OCCC(=O)OC(C)C(=O)Nc1sccc1C(N)=O (stereo not drawn) | 45.1% |
| Cc1ccccc1C1(C(=O)NCCN2CCCC(C)C2)CCOCC1 (stereo not drawn) | 49.8% |
| CCc1ccc(CN(CCCn2ccnc2)Cc2ccc(C)s2)o1 | 52.3% |
| COc1ccccc1C1(CNc2cn[nH]c(=O)c2Cl)CC1 | -22.2% |
| Nc1cc(N2CCC(c3cc(Cc4ccccc4)n[nH]3)CC2)ccn1 | 75.4% |
| CCOc1cc(CNC(C)c2ccc(F)cc2)ccn1 (stereo not drawn) | 21.5% |
| CNC(=O)c1cccnc1NCc1ccc(-n2cccn2)cc1 | 26.4% |
| Cc1noc([C@H]2CC[C@@H]3[C@@H](CCN3S(C)(=O)=O)O2)n1 | 7.12% |
| CCc1cccc2c(CC(=O)N(C)CCN(C)C)c(C)[nH]c12 | 47.9% |
| CC(=O)N(Cc1noc(C)n1)C1CCN(CC2(O)CCCCC2)C1 (stereo not drawn) | 33.7% |
| Cc1cnn(CC2CCCN2CC(=O)Nc2cc(C)no2)c1 (stereo not drawn) | -0.219% |
| Fc1ccc(-c2nc(CN3CCOC(Cn4cccn4)C3)co2)cc1 (stereo not drawn) | 58% |
| CC(=O)N1CCN(Cc2ccsc2)CC2(CC(=O)N(C)C2)C1 (stereo not drawn) | 16.1% |
| CCCN1CCC(CNC(=O)C2(c3cc(C)cc(C)c3)CCC2)C1 (stereo not drawn) | 25.1% |
| Cn1cc(CCC(=O)N2CCCN(c3ncccc3C#N)CC2)cn1 | 37.4% |
| CCN(CC1CN(Cc2nccn2CC)CCO1)c1cccnn1 (stereo not drawn) | 41.4% |
| COc1cc(C2CC(=O)Nc3c2nc2n3CCCC2)cc2c1OCO2 (stereo not drawn) | 34% |

| SMILES | INHIBITION |
| --- | --- |
| c1cnc(-c2nc(CN3CCCC(Cn4cncn4)C3)cs2)nc1 (stereo not drawn) | 15.6% |
| Cc1nnc(N2CC[C@@]3(O)CCNC[C@H]3C2)c2ccccc12 | 25.8% |
| Cc1cc(N)cc(C2CN(Cc3cc[nH]n3)CCO2)n1 (stereo not drawn) | 0.301% |
| CC(C)CC(NC(=O)CSc1ccc(F)c(Cl)c1)C(=O)O (stereo not drawn) | 75.8% |
| CN1CCC2(CC1)CC(NC(=O)c1csnn1)c1ccccc1O2 (stereo not drawn) | 59.3% |
| CC(=O)N1Cc2nccn2CC(CNC(=O)c2cccnc2)C1 (stereo not drawn) | -48.4% |
| CCSc1ccc(C(=O)N2CCC3(CCC(=O)N(C)C3)CC2)s1 | 20.3% |
| O=C(CN1CCCS1(=O)=O)Nc1ccc(OC2CCCC2)c(Cl)c1 | -6.94% |
| O=C1NC(c2ccccc2)=N[C@@]12CC[C@@H]1CN(Cc3cccnc3)C[C@@H]12 | 33% |
| COc1c(C2CCCN2Cc2noc(C)n2)c(C)nn1C (stereo not drawn) | -40.2% |
| O=C(c1ccco1)N1CCC2(CC1)CCN(c1ncccn1)CC2 | -7.28% |
| COCCN(Cc1ccc(F)cc1Cl)C(=O)c1csnn1 | 39.5% |
| CN1CCCC1c1ccnc2nccn12 (stereo not drawn) | 19.9% |
| Cc1nc(NCc2ccc(F)cc2)cc(C(=O)N2CCOCC2)n1 | -10.1% |
| CC(C)(C)c1nc(CNC2CCCN(c3cccnn3)C2)no1 (stereo not drawn) | 79.2% |
| O=C(CCc1ccccc1)NC1CCC2(CCC(=O)N2)CC1 (stereo not drawn) | 2.58% |
| CC(=O)NC(C)C(=O)Nc1ccc(OCc2cccc(F)c2)cc1C (stereo not drawn) | 26.5% |
| Cc1cc(CN2CC[C@H]3OCC[C@@]3(C(=O)NC(C)C)C2)no1 | 6.32% |
| Cc1noc(C(C)C)c1C(=O)NCC1CCCN1Cc1ccccc1 (stereo not drawn) | 24.1% |
| CN1CCC2(CC1)CN(C(=O)c1cccnc1)c1ccc(Cl)cc12 | 26.7% |
| CN1CC(=O)N(c2cccnc2)CC12CCN(C(=O)C1CCCCC1)C2 (stereo not drawn) | 31.2% |
| Cc1nn(C)c2c(N3CCN(C(=O)C4CC4)CC3)ncnc12 | 44.1% |
| O=C([C@H]1COC[C@H]2CN(CC3CC3)C[C@H]21)N1CCOCC1 | 60% |
| O=C(c1ccncc1)N1CCCC1C1CCN(Cc2ccccc2)CC1 (stereo not drawn) | 51.1% |
| CC(CC(=O)NCCCn1cccn1)c1cccnc1 (stereo not drawn) | 15.7% |
